This is part of a sample that, as a whole, favours compounds with a hit. Of some 83,000 tested, about 20% had one in any assay.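 How to read the values: 0–100, growth inhibition (40 = 60% inhibited); 0, no net growth; -100 to 0, cell death (-40 = 40% of starting cells died; -100 = all dead).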 Values without a mark were called inactive. Active and inactive are the calls of the source. Rule for the calls: active = growth percent below 10; inactive = the rest.
Test system: HL-60(TB) leukemia
Experiment: NCI-60 one-dose screen, 48 h (100 = growth as untreated, 0 = no growth, -100 = all killed)
Details: 10 µM unless noted

Compound	growth
O=S(=O)(O)c1ccc(N=Nc2ccc(N=Nc3cccc4ccccc34)c(S(=O)(=O)O)c2)cc1	105%
CCC(C)C(N)C(=O)NNc1n[nH]c(=S)n1N (configuration not stated)	100%
Cc1nc2sc(C(=O)Nc3ccccc3)c(N)c2cc1C(=O)/C=C/c1ccccc1	3.44% (active)
FC(F)(F)c1cccc(-n2nnc3cnc(Nc4ccc(N5CCCCC5)cc4)nc32)c1	103%
NCC(O)C(O)C(O)C(O)CO (configuration not stated)	114%
CCOc1cc(/C=C/C(=O)C(C(=O)/C=C/c2ccc(OC(=O)CNc3nc4ccccc4[nH]3)c(OCC)c2)C(=O)CNc2nc3ccccc3[nH]2)ccc1OC(=O)CNc1nc2ccccc2[nH]1	-44.4% (active)
COc1ccc(Cn2cc3c(c2)-c2oncc2CC3)cc1	24.5%
CS(=O)(=O)Nc1ccc(Nc2c3ccccc3nc3cc(Cl)ccc23)cc1	-1.97% (active)
CCCN1C(=O)/C(=c2\sc3n(c2=O)NC2C(N=3)N(CC)C(=O)N2CC)c2ccccc21 (configuration not stated)	-18.4% (active)
COc1ccc(-c2nn(-c3cccc(Cl)c3)cc2/C=C2\C(=N)N(c3ccccc3)N=C2N)cc1	9.27% (active)
O=S(=O)(NCCNc1cc(-c2c(-c3cccc(O)c3)nc3sccn23)ccn1)c1ccc(Cl)cc1	84.3%
O=C(C(=O)N1CCCCC1)c1ccc(OC2OC(CO)C(O)C(O)C2O)cc1 (configuration not stated)	77.8%
CS(=O)(=O)Nc1ccc(C(=O)NC(C(=O)NO)c2ccc(-c3cccc(F)c3)cc2)cc1 (configuration not stated)	103%
CCCc1cc2c(cc1Br)OCO2	103%
Cc1cc(C)c(-c2c(N)cc(Br)cc2Br)c(N)c1	21.1%
COc1ccc2c(c1)oc1c(C)c3c(c(C)c12)C(=O)N(Nc1ccccc1)C3=O	107%
CS(=O)(=O)Nc1cc(-c2ccc3ncnc(Nc4ccc5c(cnn5Cc5ccccc5F)c4)c3c2)cnc1Cl	22.7%
O=C(N/N=C\c1cc(Br)ccc1O)c1ccncc1	-27.5% (active)
CCOC(=O)c1nn(CC(O)c2ccccc2)c(NC(=O)Nc2cccc(F)c2)c1C (configuration not stated)	108%
COC(=O)[C@]12CC[C@@H](C)[C@H](C)[C@@H]1C1=CC[C@@H]3[C@@]4(C)CC(=O)[C@H](O)[C@@]5(C)COC(=C45)C[C@@]3(C)[C@]1(C)CC2	-37.5% (active)
FCc1nc2nc(Cl)c(Cl)nc2[nH]1	102%
O=C(Nc1cccc(Cn2c(=O)[nH]c3ccc(Oc4ncccn4)cc3c2=O)c1)c1cccc(F)c1	89.9%
COc1cc(C#Cc2ccc(=O)oc2C#Cc2ccccc2)cc(OC)c1OC	34.2%
COc1ccc(OC)c(NC(=O)c2cc3oc4ccccc4c3cc2O)c1	121%
CCNC(=O)c1[nH]cc(-c2ccc(OC)cc2)c1-c1cc(OC)c(OC)c(OC)c1	5.15% (active)
CCN(Cc1ccccc1)c1ccc(SC#N)cc1	20.3%
COc1cccc(-c2nn(-c3ccccc3)cc2-c2ccnc(NCCCNS(=O)(=O)c3ccc(Cl)cc3)c2)c1	40%
